CHRM1 PAM = human M1 muscarinic receptor positive allosteric modulators, primary screen, CHO-K1 cells, Fluo-8 calcium fluorescence, 1536-well; 360,000 compounds, 0.088% hits; CHO-K1 hM1, ACh EC20; 0% = ACh EC20, 100% = maximal ACh; Muscarinic acetylcholine receptor M1 (Homo sapiens), P11229; AID 588819, 2011; activation, % at 3 µM; in the data active means activation above about 19%, passing the limit was not always enough
Target sequence (P11229 whole entry, looked up): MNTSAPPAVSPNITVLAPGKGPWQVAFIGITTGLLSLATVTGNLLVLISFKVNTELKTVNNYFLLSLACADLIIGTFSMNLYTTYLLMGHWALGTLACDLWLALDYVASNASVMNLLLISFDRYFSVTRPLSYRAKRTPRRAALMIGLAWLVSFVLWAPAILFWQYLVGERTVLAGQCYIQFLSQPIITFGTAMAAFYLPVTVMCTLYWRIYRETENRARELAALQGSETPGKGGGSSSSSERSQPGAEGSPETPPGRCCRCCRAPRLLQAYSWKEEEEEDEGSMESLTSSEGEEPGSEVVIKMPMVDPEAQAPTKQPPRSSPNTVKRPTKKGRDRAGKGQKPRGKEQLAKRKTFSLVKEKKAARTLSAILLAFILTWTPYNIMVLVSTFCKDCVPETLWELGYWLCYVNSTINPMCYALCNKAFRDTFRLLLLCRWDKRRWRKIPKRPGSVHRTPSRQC
CHO-K1 Ca ag = counter-screen for M1 agonists: effect in parental CHO-K1 cells | Fluo-8 calcium fluorescence; scaled to maximal ATP response, vehicle zero | AID 602248, 2012 | 360,000 compounds, 0.48% hits | activation, % at 3 µM; in the data active means activation above about 15%;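 further: untransfected CHO-K1 host cells lacking M1 receptor as counterscreen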
CHO-K1 Ca antag = M1 antagonist counterscreen hit in parental CHO-K1 cells | ATP-induced calcium, Fluo-8 fluorescence | inhibition, % at 3 µM | 360,000 compounds, 0.6% hits;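 active means inhibition above a per-plate cutoff, the plate's mean sample inhibition plus 3 SD, cut at about 24% in these data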
M1 PAM parental = nonselective calcium activators in parental CHO-K1 cells, primary screen, counter-screen for M1 PAM project, cell-based, Fluo-8 calcium fluorescence, full deck, 1536-well | ATP EC20; 0% at ATP EC20, 100% at ATP max | activation, % at 3 µM | 360,000 compounds, 0.02% hits;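 active means activation above the run cutoff, the mean activation of all test compounds plus 3 SD, cut at about 40% in these data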;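 further: peak over basal fluorescence ratio in a 140 s read after ATP addition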
M1 ag = human M1 muscarinic receptor agonists, primary screen, Fluo-8 calcium fluorescence, CHO-K1 cells, HTS; Muscarinic acetylcholine receptor M1 (Homo sapiens), P11229; CHO-K1 hM1, agonist mode; 0% DMSO, 100% acetylcholine EC100; activation, % at 3 µM; 360,000 compounds, 0.33% hits; AID 588814, 2011;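 active means activation above the run's mean compound activation plus 3 SD, cut at about 16% in these data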;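 further: peak over basal fluorescence ratio within a 140 s kinetic read after compound addition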
CHRM1 antagonist = human M1 muscarinic receptor antagonists, primary screen, CHO-K1 cells, Fluo-8 calcium fluorescence, 1536-well; Muscarinic acetylcholine receptor M1 (Homo sapiens), P11229; CHO-K1 hM1, ACh EC80 antagonist; inhibition, % at 3 µM; 360,000 compounds, 1.3% hits; AID 588852, 2011;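 active means percent inhibition above its own plate's cutoff, namely the mean of that plate's compound wells plus 3 SD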;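 further: peak over basal fluorescence ratio during 140 s after agonist addition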
A number is an active result; i = inactive; nt = no result given. Compounds with a hit are over-represented: about 2.4% of the library has one in this group of screens.

SMILES | CHRM1 PAM | CHO-K1 Ca ag | CHO-K1 Ca antag | M1 PAM parental | M1 ag | CHRM1 antagonist
Cc1cc2c(NC(=O)Nc3ccc(C(F)(F)F)cc3)cccc2nn1 | i | i | 32 | i | i | i
Cc1ccccc1NC(=O)c1ccc(CN2CCC(Cc3ccccc3)CC2)cc1 | i | i | i | i | i | 55.0
O=S(=O)(NC1CCCC1)c1ccc(S(=O)(=O)N2CCc3ccccc32)cc1 | i | 16 | i | i | i | i
COc1ccc(CNc2ncc(-c3cccc([N+](=O)[O-])c3)n2C)c(OC)c1OC | i | i | i | i | i | 54
Nc1nc2ccccc2cc1C(=O)NCCCCc1ccccc1 | nt | i | i | i | nt | nt
COc1ccccc1CCN1CCCC(CN(C)CC(C)(C)CO)C1 (centres undefined) | i | i | i | i | i | 47
Cn1cccc1/C=N/N1CCN(c2ccccc2)CC1 | i | i | i | i | i | i
Nc1ncnc2c1ncn2[C@@H]1O[C@H](CCC(=O)NCc2ccccc2)[C@@H](O)[C@H]1O | i | i | i | i | i | i
O=S(=O)(c1ccccc1)N1CCC(O)(CSc2ccc(F)cc2)CC1 | i | 18 | i | i | i | i
Cc1ccc(NC(=O)COc2ccc3c(c2)OCO3)c(Cl)c1 | 27 | i | i | i | i | i
O=C1CC(NS(=O)(=O)c2ccccc2)CN1c1ccc2c(c1)OCCO2 (centres undefined) | i | i | i | i | i | i
CN(Cc1ccc2nsnc2c1)C(=O)C1CCC(=O)N(CCc2ccccc2)C1 (centres undefined) | i | i | i | i | i | i
COc1ccc(Br)cc1/C(C)=N/NC1=NCCN1 | i | i | i | i | 68 | 79
Cc1ccccc1C(=O)Nc1ccc(-c2nc3ccc(C(=O)c4ccccc4)cc3[nH]2)cc1 | i | i | 34 | i | i | 28
Cc1ccc(N(C(=O)CNC(=O)c2ccco2)C(C(=O)NCC2CCCO2)c2ccccc2)cc1 (centres undefined) | i | i | i | i | i | i
CC(C)(C)NC(=O)CSc1nc2ccc(NC(=O)CSc3nnnn3Cc3ccccc3)cc2s1 | i | i | i | i | i | 19.1
O=C(COC(=O)c1ccccc1C(=O)OCC(=O)NCCc1c[nH]c2ccccc12)NCCc1c[nH]c2ccccc12 | i | i | i | i | i | 34
CC(=O)Nc1ccc(S(=O)(=O)Nc2ccccc2N2CCOCC2)cc1Cl | i | i | i | i | i | i
CCc1cccc(C)c1Nc1nc2ccccc2n2cnnc12 | i | i | i | i | i | i
O=C(CCCCCn1c(=S)[nH]c2cc3c(cc2c1=O)OCO3)N1CCN(C2CCCCC2)CC1 | i | i | i | i | i | 37
O=C(CN1CCc2ccccc21)Nc1ccc2c(c1)OCCCO2 | i | i | i | i | i | i
CSc1nc(=S)n(-c2ccc([N+](=O)[O-])cc2)c(C)c1C(C)=O | i | i | i | i | i | i
CCN(CC)CCCn1c(C)cc2c(c1=O)C(c1cc(OC)c(OC)cc1OC)C(C#N)=C(N)O2 (centres undefined) | i | i | i | i | i | i
O=C(CCC1CCCN(Cc2cccc3c2OCO3)C1)NCc1ccc(F)c(F)c1 (centres undefined) | i | i | i | i | i | 42
C=CCn1c(=S)[nH]c2cc(C(=O)Nc3ccc(F)cc3)ccc2c1=O | i | i | i | i | i | 23
CCOCCN1CCN(C2c3ccccc3CSc3ccccc32)CC1 (centres undefined) | i | i | i | i | i | 100
CC(=O)c1ccc(NC(=O)CNC2CCCCC2)cc1 | i | 20.0 | i | i | i | i
N#CC(Sc1ccccn1)c1ccc(Cl)cc1Cl (centres undefined) | i | i | i | i | i | 39
CC(C)(C)OC(=O)N1CCC[C@H]1C(=O)N1CCC[C@H]1C(=O)NCc1ccncc1 | nt | i | i | i | nt | nt
O=C(Nc1ccc2c(c1)OCCO2)C(c1ccnc2ccccc12)N1CCN(C/C=C/c2ccccc2)CC1 (centres undefined) | i | i | i | i | i | i
